HCMV inh: qHTS Assay for inhibitors of the human cytomegalovirus (HCMV); HFF cells, HCMV-luciferase reporter, 72 h; hits give low values; activity change, negative = inhibition, % at 57.5 µM; hit rate 4.5% among 410,000; AID 1259415, 2018; in the data active = activity change below about -60%; inconclusive = no clear call, values can overlap the other calls; inactive = above about -39%
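Compounds were evaluated in HFFs infected with an HCMV luciferase reporter virus (MOI 1 PFU/cell). Luciferase in lysates collected 72 h post infection served as the replication measure.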
MARV entry inh: qHTS for inhibitors of binding or entry into cells for Marburg Virus. Potency, µM (titrated, usually from 37.8 µM), inactives show top-dose activity change, negative = inhibition, hits mostly inhibitors. AID 540276, 2011. hit rate 1.8% among 300,000. Marburg virus pseudotyped entry inhibition, cell reporter; calls by dose curve; tested in HEK293 cells; note: potency is the fitted concentration of half-maximal effect
Lassa entry inh: qHTS for Inhibitors of binding or entry into cells for Lassa Virus; Lassa virus pseudotype entry inhibition, cell reporter; Potency, µM (highest dose often 37.9 µM), for inactives: top-dose activity change, negative = inhibition, usual class: inhibitors; hit rate 1.2% among 300,000; calls by dose curve; tested in HEK293 cells; note: potency is the fitted concentration of half-maximal effect; nearly all actives have a fitted effect of over 50% in size
FMDV inh: High Throughput Screening for Foot and Mouth Disease Virus Antivirals; FMDV antiviral cell-based qHTS; Potency, µM (top dose mostly 57.9 µM), without a hit: top-dose activity change, negative = inhibition, hits mostly inhibitors; hit rate 1.2% among 410,000; calls by dose curve; tested in HEK293T cells; note: read-out not given here; potency is the fitted concentration of half-maximal effect; nearly all actives have a fitted effect of over 45% in size
HCV inh: qHTS Assay for Inhibitors of Hepatitis C Virus (HCV); Huh7.5.1 HCVcc-Cre infection, luciferase reporter, 44 h; Potency, µM (highest dose often 41.8 µM), without a hit: top-dose activity change, negative = inhibition, actives largely listed as inhibitors; hit rate 3.4% among 340,000; active = well fitted inhibition curve with a large enough effect; inconclusive = small, poorly fitted or top-dose-only effect, or another doubt; inactive = no such curve, though single readings can be large or run the other way; note: potency is the fitted concentration of half-maximal effect
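Infectious HCV cell culture screen: compound-treated cells (1,000/well, pre-plated 4 h) are infected with HCVcc-Cre at roughly 0.5 moi and grown 44 h. Infection is quantified by luciferase signal after 15 min substrate incubation at room temperature.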
* hit, by the source's call; u = inconclusive; x = no result shown; ! = not confirmed by another sample; [ ] = another dose, or the depositor's remark. Most compounds without a hit are left out; they make up all but 7.9% or so of the library. % is set by controls: 0 for no effect and ±100 for the full control effect.

SMILES	HCMV inh	MARV entry inh	Lassa entry inh	FMDV inh	HCV inh
CCOC(=O)C1=C(C)NC(C)=C(C(=O)OC)[C@H]1c1cccc([N+](=O)[O-])c1	x	-20%	x	-17%	x
COc1ccc(NC(=O)CCCS(=O)(=O)c2nc(-c3ccccc3OC)cc(C(F)(F)F)n2)c(OC)c1	14	u	u	7%	x
NCCNS(=O)(=O)c1cccc2cnccc12	x	u	x	-5%	x
O=C(O)c1cccc(NC(=O)c2ccccc2NC(=O)c2ccccc2F)c1	33	u	2%[46.1 µM]	-26%	0.89µM*
Cc1ccc(O)c(CNCCNCc2cc(C)ccc2O)c1	-67*	x	x	-20%	u
CCc1ccc(CNC(=O)Cn2c(-c3cccs3)cc3cc(F)ccc32)cc1	-65*	u	-21%[46.1 µM]	-1%	x
CC(=O)COc1nc2c(c(-c3ccco3)c1C#N)CCc1ccccc1-2	x	-20%[46.1 µM]	u	-27%	11µM*
N/C(=N\OC(=O)c1cc(Cl)ccc1Cl)c1ccccn1	-15	4.1µM*	6.5µM*	-15%	11µM*
CC(O)CNCCOc1ccccc1OCc1ccccc1 (configuration not stated)	-32	u	7%	-14%	-9%
COc1cc(OC)c2nc(-c3cc4c(c(OC)c3)OCCN(C(=O)CC3NC(=O)c5ccccc53)C4)cc(C)c2c1 (configuration not stated)	x	x	x	-15%	x
COc1ccc2c(c1)c1nc3n(c(=O)c1n2CC(=O)Nc1ccccc1)CCCS3	-22	x	x	-16%	1%
Cc1ccc2c(c1)N(C(=O)N1CCC(C(=O)NCc3cccs3)CC1)CC(C)O2 (configuration not stated)	-12	x	25%[46.1 µM]	-24%	x
CN(C(=O)C(C)(C)C)c1ccc(OCC(=O)N2CCc3ccccc3C2)cc1	-82*	-23%[46.1 µM]	u	u	u
COc1ccccc1CNC(=O)C/C(C)=N/NC(=O)Cc1ccc(OC)c(OC)c1	-66*	17%	-6%	-23%	26%
O=c1c2ccccc2cnn1-c1ccc2ccccc2c1	45	u	10µM*	u	-21%
Cc1cc(C)c2nc(Nc3nc(-c4ccccc4)cc(=O)[nH]3)nc(C)c2c1	-9	x	x	-20%	u
CN(C)S(=O)(=O)c1cccc(NC(=O)c2cc(-c3cccs3)nn2-c2cccc(Cl)c2)c1	-106*	u	u	-14%	u
CCN(C(=O)COC(=O)/C=C/c1cnc2ccccc2n1)c1ccccc1	-89*	x	x	-26%	8%
COc1ccc(OC)c(C(=O)CSc2ncc3c(n2)-c2ccccc2N(Cc2ccccc2C)S3(=O)=O)c1	18	x	10%[46.1 µM]	-1%	x
Cn1c(SCC(=O)N2CCN(S(=O)(=O)c3ccc(Cl)cc3)CC2)nc2ccccc21	66	-18%	u	u	-8%
CCNC(=S)N1CCNC(=O)C1CC(=O)OC (configuration not stated)	-72*	6%[46.1 µM]	11%[46.1 µM]	u	-1%
COc1ccc(Nc2c3c(nc4ccc(NC(=O)/C=C/c5cccc(OC)c5OC)cc24)CCCC3)cc1OC	-97*	u	u	u	x
CSc1ccc(CN2CCOc3ccc(CN4CCCCC4CO)cc3C2)cc1 (configuration not stated)	x	x	x	-12%	x
Cc1ccc(N2CCN(S(=O)(=O)N3CCCCCC3)CC2)cc1Cl	-8	-17%	4%	4%	4%
CCN(CC)S(=O)(=O)c1ccc(C(=O)N(c2ccc(C)cc2)C2C=CS(=O)(=O)C2)cc1 (configuration not stated)	-39	8%[46.1 µM]	2%[46.1 µM]	3%	13%
SMILES	HCMV inh	MARV entry inh	Lassa entry inh	FMDV inh	HCV inh
COc1ccc(Nc2ncc3c(n2)CCN(Cc2cccc(F)c2F)C3)c(OC)c1	3	x	8%[46.1 µM]	-2%	x
Nc1ccc(CCNc2ncnc3c2ncn3[C@@H]2O[C@@H](CO)[C@H](O)[C@@H]2O)cc1	x	-6%	x	x	x
CC(C)(C)C(=O)CSc1ccc(S(=O)(=O)N2CCN(Cc3ccccc3)CC2)cn1	2	x	x	-25%	-10%
O=C(CNc1ccccc1)Nc1cccc2ccccc12	16	u	-7%	20%	4%
Cc1c(C(=O)Nc2ccc(F)c(C(F)(F)F)c2)sc2nc(-c3ccccc3)cn12	-98*	x	3%[46.1 µM]	-9%	x
O=C(NCCc1ccccc1Cl)c1cc2ccccn2n1	0	x	u	34%	x
CCNC(=O)C1(C)CCN(Cc2cccc3ccccc23)C1 (configuration not stated)	-6	x	x	x	x
COc1cc(CN2CCC(n3nccc3NC(=O)C3CC3)CC2)cc(OC)c1	-13	4%	9%	-6%	-7%
Cc1cccc(N2CCN(c3ncnc4onc(C)c34)CC2C)c1 (configuration not stated)	-100*	x	u	3.2µM*	x
O=c1c2c(nc3c(-c4cccc5ccccc45)c[nH]n13)CCC2	-3	-6%	3%	-14%	-6%
Cc1cccc(C(=O)O/N=C(\N)c2ccccn2)c1	-16	u	u	-55%	-19%
COCCNC(=O)/C(C#N)=C/c1c(F)cccc1Cl	-75*	-8%[46.1 µM]	20%	-27%	22%
COc1ccc(NC(=O)c2ccc3c(c2)S(=O)(=O)c2ccccc2C3=O)cc1	-63*	x	x	-17%	3%
Cc1cccc(-c2noc(CN(C(=O)c3ccccc3Cl)C(C)C)n2)c1	9	-7%[46.1 µM]	-4%[46.1 µM]	-23%	x
CC1(C)Cc2c(c(N3CCCC3)nc3sc4c(N5CCN(CCO)CC5)ncnc4c23)CO1	42	u	u	x	2.2µM*
CCCN1CCC(=O)N([C@H](CSc2ccc(C)cc2)c2ccccc2)CC1	47	x	x	32%	-1%
c1cnc2ccc(-c3ccc4ncccc4c3)cc2c1	13	u	4.5µM*	-25%	-10%
CCC1CN(C(=O)NCc2cccc(OC)c2)c2ccccc2O1 (configuration not stated)	-8	x	u	-21%	u
O=C(NCCSc1ccccc1)c1ccccc1	41	u	u	9%	9%
CCN1CCCC1CNC(=O)c1cnn(-c2nccc(-c3ccccc3OC)n2)c1-c1ccco1 (configuration not stated)	x	x	x	-6%	x
